ELG1 genotoxic: genotoxicity induction in ELG1-luciferase HEK293T cells; HEK293T ELG1-luciferase reporter, luminescence, 16 h; Potency, µM (highest dose often 46 µM), actives largely listed as activators; 330,000 compounds, 1.3% hits; AID 504466; note: nearly all actives have a fitted effect of over 60% in size
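HEK293T cells expressing luciferase-tagged ELG1 were exposed to compound or DMSO vehicle for 16 hr at 37 °C and 5% CO2. Luciferase activity was then measured with ONE-Glo after 30 min at room temperature.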
NPC1 prom act: NPC1 promoter activation; Huh7 NPC1 promoter luciferase reporter, 24 h; Potency, µM (highest dose often 9.22 µM), hits mostly activators; 320,000 compounds, 2.4% hits; AID 485313; note: nearly all actives have a fitted effect of over 60% in size
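Cells: Huh7 expressing luciferase under the NPC1 promoter, 1500/well. Seeded 2 h, compound added, incubated 24 h at 37 °C. Luciferase reagent, 10 min ambient, then luminescence.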
FLuc counter: firefly luciferase modulation, counter-screen for miR-21 project; P08659; purified FLuc, Km substrates, luminescence inhibition; Potency, µM (doses to about 57.5 µM), usual class: inhibitors; 360,000 compounds, 6.9% hits; AID 588342; note: nearly all actives have a fitted effect of over 55% in size
Target sequence (P08659 whole entry, looked up): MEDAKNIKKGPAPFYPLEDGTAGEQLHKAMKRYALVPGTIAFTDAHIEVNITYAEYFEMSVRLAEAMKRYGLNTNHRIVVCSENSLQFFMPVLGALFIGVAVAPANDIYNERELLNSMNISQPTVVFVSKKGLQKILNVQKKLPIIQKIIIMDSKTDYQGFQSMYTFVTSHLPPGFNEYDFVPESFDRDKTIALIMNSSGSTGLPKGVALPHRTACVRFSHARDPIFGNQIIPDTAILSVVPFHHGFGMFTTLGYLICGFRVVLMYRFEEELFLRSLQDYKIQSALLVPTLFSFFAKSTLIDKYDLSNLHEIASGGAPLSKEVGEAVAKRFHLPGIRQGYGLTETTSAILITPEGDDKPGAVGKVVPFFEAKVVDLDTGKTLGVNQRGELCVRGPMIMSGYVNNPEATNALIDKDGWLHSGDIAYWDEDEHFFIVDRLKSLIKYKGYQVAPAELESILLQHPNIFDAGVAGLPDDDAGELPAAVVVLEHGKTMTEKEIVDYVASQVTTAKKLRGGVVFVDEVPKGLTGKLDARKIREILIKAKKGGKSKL
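Biochemical qHTS of compounds, final roughly 60 µM downward over six points, against 10 nM purified firefly luciferase using Km concentrations of substrates (10 uM D-luciferin, 10 uM ATP) in Tris acetate pH 7.5 buffer; luminescence output.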
SMN2 splice up: enhancers of SMN2 splice variant expression. HEK293 SMN2-luciferase splicing reporter, luminescence, 30-36 h. Potency, µM (series often up to 46.1 µM), usual class: activators. 210,000 compounds, 2.8% hits. AID 1458; note: nearly all actives have a fitted effect of over 55% in size
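qHTS luciferase splicing reporter: luminescence rises when SMN2 exon 7 is included in transfected HEK293 cells. Compound exposure lasted 30-36 h at 37C, with 4.5 mM final sodium butyrate as control, followed by a ONE-Glo read.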
Rab9 prom act: Rab9 promoter activation; Huh7 Rab9 promoter-luciferase reporter, luminescence, 24 h; Potency, µM (doses to about 9.22 µM), hits mostly activators; 320,000 compounds, 2.8% hits; AID 485297; note: nearly all actives have a fitted effect of over 60% in size
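Using Huh7 cells stably transfected with Rab9 promoter–luciferase, compounds were incubated 24 h at 37 °C, 5% CO2; luciferase luminescence was read 10 min after reagent addition.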
ELG1 repair inh: ELG1-dependent DNA repair inhibition; HEK293T ELG1-luciferase reporter, luminescence, 16 h; DNA damage induced by 5-fluorouridine; Potency, µM (top dose mostly 46.1 µM), most hits filed as inhibitors; 330,000 compounds, 2.3% hits; AID 504467; note: nearly all actives have a fitted effect of over 55% in size
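Step one: seed 2,000 cells per well. Step two: pin-transfer compound or DMSO alongside 5-fluorouridine. Step three: incubate 16 hr, 37 °C, 5% CO2. Step four: add ONE-Glo, wait 30 min, read luminescence.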
Hits are given with their value; . = inactive; ? = inconclusive; / = no result given; [ ] = remark or other dose. This is a sample that favours compounds with a hit; in the whole collection about 9.2% have one here. Calls come from the whole dose curve; as a rule, active = well fitted curve in the direction sought with a large enough effect; inconclusive = small, poorly fitted or top-dose-only effect, or another doubt; inactive = no such curve, though single readings can be large; an effect the other way counts as inactive or inconclusive.

SMILES	ELG1 genotoxic	NPC1 prom act	FLuc counter	SMN2 splice up	Rab9 prom act	ELG1 repair inh
COc1cccc(/C=C/C(=O)c2cccc([N+](=O)[O-])c2)c1OC	?	.	11µM	.	.	.
CC(=O)NC(=S)Nc1ccc2oc(-c3cc(F)c(F)cc3Cl)nc2c1	4.6µM	?	.	5µM	0.5µM	?
COc1ccc(C)cc1S(=O)(=O)N(CC(=O)NC1CCCC1)c1ccc(F)cc1	.	.	.	/	.	.
N#Cc1c(/N=C/N2CCOCC2)sc2c1CCCCC2	5.8µM	4µM	5.4µM	11µM	2.5µM	?
Oc1cc(NCc2ccccc2)cc2cccnc12	/	.	?	/	.	/
COc1cc(/C=C/C(=O)c2ccc(Cl)s2)cc(OC)c1O	.	.	?	.	.	?
CCOC(=O)C(=O)Nc1ccccc1C(N)=O	.	.	.	.	.	.
O=C1N/C(=C/c2ccsc2)C(=O)N1c1ccccc1	?	?	?	.	2.82µM	?
COc1ccc(-n2nc(C(=O)NCC(=O)N3CCCCCC3)c3ccccc3c2=O)cc1	.	.	5.4µM	/	.	.
C=CCOC(=O)COc1ccc2c(C)c(C)c(=O)oc2c1	.	.	19µM	.	.	.
CCOc1cc(C(=O)OCC(=O)NC(C)c2ccccc2)ccc1OCC(=O)N1CCOCC1 (stereo unspecified)	.	.	.	.	.	.
O=C(N[C@@H]1CCC(=O)N(CC[C@H](Sc2ccc(Br)cc2)c2ccccc2)CC1)OCc1ccccc1	.	.	.	/	.	?
CC(C)(C)c1ccc(C(=O)/C=C2\NC(=O)CS2)cc1	?	0.398µM	0.301µM	3.16µM	0.631µM	?
O=C(OCC(=O)N1CCN(C(=O)c2ccco2)CC1)c1ccccc1C(=O)c1ccccc1	.	.	.	.	.	.
C=Cc1ccc(Cn2c(=O)n(CCCOC)c(=O)c3sccc32)cc1	.	.	.	/	.	21µM
O=C1NC(=O)/C(=C/c2ccccn2)S1	.	.	?	/	.	?
COC(=O)Cc1ccc(NC(=S)N2CCC(Cc3ccccc3)CC2)cc1	.	.	4.8µM	/	.	.
C[C@H]1CCC(=O)N(CCSc2ccc(Br)cc2)CC1	.	.	?	/	?	?
CCCCC(=O)Nc1nc(C)c(-c2csc(Nc3cc(Cl)ccc3OC)n2)s1	.	.	.	.	.	?
Cc1nn(-c2ccccc2)c(C)c1-c1cc(C(=O)N/N=C/c2ccc(O)cc2)[nH]n1	.	.	21µM	/	.	?
Cc1ccc2[nH]c(=O)c3cc(C(=O)NC4CCC(C)CC4)sc3c2c1 (stereo unspecified)	/	/	.	.	/	/
Oc1ccccc1-c1csc(-c2ccccc2)n1	.	.	5.4µM	?	?	?
N#Cc1sc2nc3c(cc2c1N)CCCC3	.	.	13.5µM	.	.	?
COc1ccc(-c2cc3c(=O)n(CC(=O)Nc4ccc(Br)c(C)c4)ccn3n2)cc1OC	/	/	.	/	/	/
COc1cc(C(=O)O/N=C(\N)c2cccc([N+](=O)[O-])c2)cc(OC)c1OC	.	.	.	/	.	.
SMILES	ELG1 genotoxic	NPC1 prom act	FLuc counter	SMN2 splice up	Rab9 prom act	ELG1 repair inh
COc1ccc2c3c(c(=O)oc2c1)C1O[C@](c2ccsc2)(Cc2ccccc21)O3	/	.[1.84 µM]	.[11.5 µM]	/	.[1.84 µM]	/
CCOC(=O)c1c(-c2ccc(OCC)cc2)csc1NC(=O)CCN1C(=O)c2ccccc2C1=O	.	.	.	.	.	12µM
CC[C@@H]1CC(=O)N(SC[C@H](N)C(=O)O)C1=O	/	/	/	.[9.22 µM]	/	/
CCC(=O)Nc1ccc2c(c1)ncn2-c1ccccc1	?	?	15µM	?	?	?
CCN(CC)S(=O)(=O)c1cc(NC(=O)C2Cc3ccccc3C(=O)O2)ccc1C (stereo unspecified)	.	?	17µM	/	?	?
CC(=O)c1cccc(Nc2nc(-c3sc(C)nc3C)cs2)c1	.	.	?	/	.	16.4µM
CN1CCN(Cc2ccc(-c3ccc(Cl)cc3)o2)CC1	?	.	?	?	.	.
COc1ccc(C(=O)Nc2ccc(-c3cc(C(F)(F)F)nn3-c3ccccc3)cc2)cc1OC	/	/	.	/	/	/
O=C(c1ccc(F)cc1)c1cc2ccccc2o1	?	?	11µM	/	.	?
